# Data: the supplement of paper PMC8728848
# The sample as a whole holds a higher share of the strongest signals than the screen did.
# Columns and labels:
# Assay in all cases: glycan array binding signal (z-score within array); higher = stronger binding
# [1] = tested on: Gal3S6S(b1-4)GlcNAc; settings: glycan notation: IUPAC condensed, linker removed
# Procedure, shortened: (§1)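 Glycan array data came from 3228 arrays in the Consortium for Functional Glycomics database, and only arrays with an available protein sequence were kept. Glycan names were put into IUPAC-condensed notation, and columns mapping to the same glycan were averaged. The binding signal is a within-array Z-score, averaged across arrays of one protein sequence run at different concentrations or buffers and across linkers. A negative Z-score can be read as non-binding.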
# [2] = tested on: Gal3S(b1-4)Glc; settings: glycan notation: IUPAC condensed, linker removed
# Procedure, shortened: as §1
# [3] = tested on: Gal3S(b1-4)[Fuc(a1-3)]Glc6S; settings: glycan notation: IUPAC condensed, linker removed
# Procedure, shortened: as §1
# [4] = tested on: Gal3S(b1-4)[Fuc(a1-3)]GlcNAc6S; settings: glycan notation: IUPAC condensed, linker removed
# Procedure, shortened: as §1
# [5] = tested on: Gal3S(b1-4)[Fuc(a1-3)]GlcNAc; settings: glycan notation: IUPAC condensed, linker removed; mutation: R125K
# Procedure, shortened: as §1
# [6] = tested on: Gal3S6S(b1-4)GlcNAc6S; settings: glycan notation: IUPAC condensed, linker removed
# Procedure, shortened: as §1
# [7] = tested on: Gal4S6S(b1-4)GlcNAc; settings: glycan notation: IUPAC condensed, linker removed
# Procedure, shortened: as §1
# [8] = tested on: Gal6S(b1-4)GlcNAc; settings: glycan notation: IUPAC condensed, linker removed
# Procedure, shortened: as §1
# [9] = tested on: Gal6S(b1-3)GlcNAc; settings: glycan notation: IUPAC condensed, linker removed
# Procedure, shortened: as §1
# [10] = tested on: Gal3S(b1-4)[Fuc(a1-3)]Glc; settings: glycan notation: IUPAC condensed, linker removed
# Procedure, shortened: as §1
# Sequence of Aggrecan (Rattus norvegicus), NP_071526 (chain, as listed by the source): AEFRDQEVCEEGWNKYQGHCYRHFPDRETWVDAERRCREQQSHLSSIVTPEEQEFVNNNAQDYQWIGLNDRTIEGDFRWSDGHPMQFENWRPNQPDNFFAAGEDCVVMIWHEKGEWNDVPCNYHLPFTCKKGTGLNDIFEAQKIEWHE
# Sequence of PILRa (Mus musculus), Q2YSF3 (Q2YSF3 entry or part of it): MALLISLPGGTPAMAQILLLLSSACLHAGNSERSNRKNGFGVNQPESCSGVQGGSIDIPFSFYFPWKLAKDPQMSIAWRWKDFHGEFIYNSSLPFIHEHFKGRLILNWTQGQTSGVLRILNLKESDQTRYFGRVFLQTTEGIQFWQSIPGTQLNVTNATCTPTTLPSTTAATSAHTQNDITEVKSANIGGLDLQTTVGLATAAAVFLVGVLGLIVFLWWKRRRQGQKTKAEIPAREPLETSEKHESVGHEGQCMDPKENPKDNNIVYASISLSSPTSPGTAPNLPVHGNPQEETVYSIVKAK
# Sequence of 6RG (Lolium perenne), B9U140 (B9U140 entry or part of it): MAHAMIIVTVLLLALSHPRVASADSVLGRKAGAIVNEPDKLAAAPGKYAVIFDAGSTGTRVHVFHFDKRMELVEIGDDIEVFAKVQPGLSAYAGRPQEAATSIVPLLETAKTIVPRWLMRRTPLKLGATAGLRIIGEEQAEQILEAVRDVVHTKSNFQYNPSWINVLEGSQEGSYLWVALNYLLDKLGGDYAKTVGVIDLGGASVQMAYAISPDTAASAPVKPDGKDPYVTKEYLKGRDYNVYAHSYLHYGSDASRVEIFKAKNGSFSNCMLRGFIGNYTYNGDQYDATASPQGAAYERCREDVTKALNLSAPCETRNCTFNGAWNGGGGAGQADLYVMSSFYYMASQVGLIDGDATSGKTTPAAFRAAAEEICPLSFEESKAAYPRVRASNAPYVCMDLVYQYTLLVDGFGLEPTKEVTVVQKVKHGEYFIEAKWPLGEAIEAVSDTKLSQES
# Sequence of Regenerating Gene IV (Homo sapiens), Q9BYZ8 (Q9BYZ8 whole entry, looked up): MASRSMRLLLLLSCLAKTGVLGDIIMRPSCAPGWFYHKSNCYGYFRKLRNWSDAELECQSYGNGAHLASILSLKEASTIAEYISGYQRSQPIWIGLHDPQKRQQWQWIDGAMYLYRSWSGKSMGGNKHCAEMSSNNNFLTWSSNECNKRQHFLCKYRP
# Sequence of CHT (Homo sapiens) (chain, as listed by the source): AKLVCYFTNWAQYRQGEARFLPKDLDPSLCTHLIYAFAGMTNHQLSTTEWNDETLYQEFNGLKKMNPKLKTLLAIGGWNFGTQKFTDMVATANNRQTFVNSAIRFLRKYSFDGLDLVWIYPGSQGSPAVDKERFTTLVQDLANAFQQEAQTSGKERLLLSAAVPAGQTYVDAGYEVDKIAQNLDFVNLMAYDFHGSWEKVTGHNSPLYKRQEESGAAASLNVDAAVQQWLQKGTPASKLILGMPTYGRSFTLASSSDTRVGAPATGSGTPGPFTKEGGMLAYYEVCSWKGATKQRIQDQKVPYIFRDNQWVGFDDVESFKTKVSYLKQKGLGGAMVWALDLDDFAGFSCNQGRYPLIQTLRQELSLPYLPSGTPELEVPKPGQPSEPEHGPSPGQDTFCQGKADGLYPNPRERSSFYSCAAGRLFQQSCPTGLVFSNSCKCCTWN
# Sequence of CHI3L1 (Homo sapiens), P36222 (P36222 whole entry): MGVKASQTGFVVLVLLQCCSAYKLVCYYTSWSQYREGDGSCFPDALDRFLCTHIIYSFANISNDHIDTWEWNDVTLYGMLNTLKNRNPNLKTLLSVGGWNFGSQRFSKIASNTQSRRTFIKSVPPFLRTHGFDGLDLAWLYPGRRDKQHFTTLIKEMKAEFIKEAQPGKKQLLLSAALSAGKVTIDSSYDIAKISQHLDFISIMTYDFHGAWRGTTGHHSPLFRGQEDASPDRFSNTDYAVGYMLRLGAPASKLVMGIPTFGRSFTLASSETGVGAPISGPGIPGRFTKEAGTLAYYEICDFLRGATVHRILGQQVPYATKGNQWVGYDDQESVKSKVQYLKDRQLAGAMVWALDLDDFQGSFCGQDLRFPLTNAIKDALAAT
# Sequence of PILRb (Mus musculus), Q2YSF2 (Q2YSF2 entry or part of it): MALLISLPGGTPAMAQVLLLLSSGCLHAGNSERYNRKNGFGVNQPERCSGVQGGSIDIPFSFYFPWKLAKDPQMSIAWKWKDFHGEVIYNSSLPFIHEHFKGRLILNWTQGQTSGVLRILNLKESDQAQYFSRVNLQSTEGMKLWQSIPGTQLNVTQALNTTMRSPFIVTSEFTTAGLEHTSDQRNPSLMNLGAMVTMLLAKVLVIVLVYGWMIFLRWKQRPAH
# Sequence of SRLC (Mus musculus), Q8VIF6 (Q8VIF6 other isoform, or with tags, fused parts or gaps): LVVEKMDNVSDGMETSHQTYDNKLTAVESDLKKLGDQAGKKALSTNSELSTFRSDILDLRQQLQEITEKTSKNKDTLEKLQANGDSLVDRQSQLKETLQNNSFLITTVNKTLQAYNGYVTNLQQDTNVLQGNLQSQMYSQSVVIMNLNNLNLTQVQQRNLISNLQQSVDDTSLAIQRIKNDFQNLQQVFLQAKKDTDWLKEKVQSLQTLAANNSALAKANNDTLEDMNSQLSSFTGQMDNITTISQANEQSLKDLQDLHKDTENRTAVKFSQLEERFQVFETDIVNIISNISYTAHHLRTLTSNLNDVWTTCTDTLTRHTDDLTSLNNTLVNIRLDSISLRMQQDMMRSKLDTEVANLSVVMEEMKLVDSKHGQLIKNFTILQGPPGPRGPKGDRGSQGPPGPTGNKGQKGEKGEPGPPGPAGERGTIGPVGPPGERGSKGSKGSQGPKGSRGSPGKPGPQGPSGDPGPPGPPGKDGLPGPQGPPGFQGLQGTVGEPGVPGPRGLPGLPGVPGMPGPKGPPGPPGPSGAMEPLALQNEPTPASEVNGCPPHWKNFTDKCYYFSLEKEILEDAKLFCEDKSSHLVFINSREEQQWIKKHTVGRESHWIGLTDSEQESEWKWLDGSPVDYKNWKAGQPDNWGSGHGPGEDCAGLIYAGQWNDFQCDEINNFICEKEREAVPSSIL
# Sequence of wLAT-1A (Homo sapiens), Q01650 (Q01650 whole entry): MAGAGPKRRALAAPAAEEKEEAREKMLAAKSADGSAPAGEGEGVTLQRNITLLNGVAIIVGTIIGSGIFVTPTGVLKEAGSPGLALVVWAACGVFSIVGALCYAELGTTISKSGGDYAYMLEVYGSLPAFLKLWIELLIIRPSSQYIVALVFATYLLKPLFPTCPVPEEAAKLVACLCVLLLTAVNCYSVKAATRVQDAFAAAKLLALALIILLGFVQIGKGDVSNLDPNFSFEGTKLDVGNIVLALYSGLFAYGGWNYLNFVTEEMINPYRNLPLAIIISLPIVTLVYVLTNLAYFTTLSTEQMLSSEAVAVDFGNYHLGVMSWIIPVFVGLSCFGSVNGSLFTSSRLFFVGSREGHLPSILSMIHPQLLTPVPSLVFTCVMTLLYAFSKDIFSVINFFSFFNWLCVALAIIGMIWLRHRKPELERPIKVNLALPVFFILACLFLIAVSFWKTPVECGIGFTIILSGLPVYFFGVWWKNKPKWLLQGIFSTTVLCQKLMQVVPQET
# Sequence of C3b (Homo sapiens), P01024 (P01024 23-667): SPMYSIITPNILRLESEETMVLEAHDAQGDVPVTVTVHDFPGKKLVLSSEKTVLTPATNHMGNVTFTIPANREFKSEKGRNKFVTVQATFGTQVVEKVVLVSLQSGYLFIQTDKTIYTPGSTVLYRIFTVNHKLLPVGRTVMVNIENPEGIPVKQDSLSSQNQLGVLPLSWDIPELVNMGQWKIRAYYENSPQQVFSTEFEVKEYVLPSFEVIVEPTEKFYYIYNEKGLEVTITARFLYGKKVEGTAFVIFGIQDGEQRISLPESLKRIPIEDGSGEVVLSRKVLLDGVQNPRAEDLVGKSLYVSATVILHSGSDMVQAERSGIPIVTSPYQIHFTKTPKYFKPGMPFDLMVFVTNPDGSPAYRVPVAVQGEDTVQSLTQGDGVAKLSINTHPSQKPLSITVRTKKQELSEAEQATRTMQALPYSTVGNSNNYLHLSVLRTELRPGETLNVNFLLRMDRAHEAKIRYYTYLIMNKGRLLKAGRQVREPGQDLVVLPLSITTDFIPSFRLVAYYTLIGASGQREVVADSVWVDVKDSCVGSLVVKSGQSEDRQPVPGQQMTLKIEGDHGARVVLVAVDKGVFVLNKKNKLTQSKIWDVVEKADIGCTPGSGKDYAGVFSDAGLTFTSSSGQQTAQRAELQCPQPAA
substance,measurement,setting,value
"C3b (Homo sapiens), P01024",glycan array binding signal (z-score),[1],-0.743
"Regenerating Gene IV (Homo sapiens), Q9BYZ8",glycan array binding signal (z-score),[1],0.332
MpAFP RI GFP (Marinomonas primoryensis),glycan array binding signal (z-score),[2],0.469
"Siglec-8 (Homo sapiens), Q9NYZ4",glycan array binding signal (z-score),[3],0.077
same,glycan array binding signal (z-score),[4],-0.171
same,glycan array binding signal (z-score),[5],0.148
"6RG (Lolium perenne), B9U140",glycan array binding signal (z-score),[6],2.09
same,glycan array binding signal (z-score),[7],1.06
CHT (Homo sapiens),glycan array binding signal (z-score),"[1]; mutation: D138V, E140I",-0.059
"Aggrecan (Rattus norvegicus), NP_071526",glycan array binding signal (z-score),[1],-0.034
same,glycan array binding signal (z-score),[7],-0.024
same,glycan array binding signal (z-score),[8],0.061
"PILRa (Mus musculus), Q2YSF3",glycan array binding signal (z-score),[2],0.049
same,glycan array binding signal (z-score),[9],1.62
"wLAT-1A (Homo sapiens), Q01650",glycan array binding signal (z-score),[8],3.6
"CHI3L1 (Homo sapiens), P36222",glycan array binding signal (z-score),[10],0.014
"SRLC (Mus musculus), Q8VIF6",glycan array binding signal (z-score),[6],0.13
"PILRb (Mus musculus), Q2YSF2",glycan array binding signal (z-score),[10],0.773
